# Source: the supplement of paper PMC6555819
# Columns and labels:
# Test in all cases: PBM binding z-score (relative to random genomic background probes); higher = stronger binding; sequences stand for … in GC…GCGATTGACAGCGTAGAATGAAGG
# [1] = tested on: RARb homodimer (NR concentration 270 nM)
# In short: (§1)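 Random background probes are the reference for binding z-scores. These scores derive from regression-normalized fluorescence on custom Agilent 4×180K protein-binding microarrays incubated 1 h with ligand-free nuclear receptor dimers. Binding was detected with antibodies against each partner (one per run).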
# [2] = tested on: RARg:RXRa (NR concentration 270 nM, RXRa partner concentration 90 nM)
# In short: as §1
# [3] = tested on: RARg homodimer (NR concentration 270 nM)
# In short: as §1
# [4] = tested on: RXRa DBDmut IVT, anti-RXR (DBD mutation: RXRa K156A/R161A, NR concentration 90 nM)
# In short: as §1
# [5] = tested on: RXRa homodimer (NR concentration 180 nM)
# In short: as §1
# [6] = tested on: THRa:RXRa (NR concentration 90 nM, RXRa partner concentration 90 nM)
# In short: as §1
# [7] = tested on: THRa homodimer (NR concentration 90 nM)
# In short: as §1
# [8] = tested on: VDR homodimer (NR concentration 270 nM)
# In short: as §1
Sequence,PBM binding z-score [1],PBM binding z-score [2],PBM binding z-score [3],PBM binding z-score [4],PBM binding z-score [5],PBM binding z-score [6],PBM binding z-score [7],PBM binding z-score [8]
TAGCCTAGGTCATGCGGGCCAGTACAGTGTCGGC,2.93,3.86,4.22,0.739,3.08,3.06,0.586,0.448
CCACGGAGGACAGAAGGTCAGAGCTGTCCGCTTT,3.73,3.62,3.48,0.42,2.22,2.44,0.0793,0.236
TAGCCTAGGTCATTGGGCCAATATAGTACGCATC,2.88,4.02,3.84,1.41,2.93,2.91,1.2,1.1
GCTGCTAGGTCAGGTTGGTCACCTAACGGGTACG,2.81,2.67,3.43,0.0556,1.44,2.17,1.04,0.477
CCTAGTTGGTCAAAGTCACACACGCTATAGGTAC,1.28,0.912,1.23,0.833,0.561,0.212,0.467,0.811
GGTGCTAGGTCAGGTTGGTCAGCTAACGGGTACG,3.2,2.9,4.21,0.112,1.38,1.94,1.19,0.971
TCTGCTGGGTCAGTTGGTCAGCTAACGAGCTGCC,2.12,2.77,2.99,0.212,1.06,0.669,-0.537,-0.562
CGAACTAGGTCATCCAGGGCAGTGAATACATTGA,3.48,4.41,5.14,2.14,2.97,3.78,1.25,2.25
GCAGACAGGTGAAACGCAGGTAACTCATGGTGGC,0.0324,0.941,0.44,-0.582,0.943,1,-0.808,-0.818
CCGACTGGGGCAAAGGATACCATACTCAGTACGA,0.263,0.271,0.572,-0.0232,0.075,-0.155,-0.322,-0.406
CCTAGTTGGTCGAGGTCACACACGCTATAGGTAC,3.98,4.6,4.42,2.64,5.16,4.16,4.15,4.51
TAGCCTAGGTCAGAACGGGCCAGTATACGCTATA,1.79,2.22,2.92,-0.315,1.19,2.46,-0.361,-0.307
CGAACTAGGTTATTGACAGGACAGTGAATAGTAA,0.991,1.04,0.618,0.59,0.57,1.27,-0.0792,0.278
CCGAGTAGGTTATGGGGCATGCAGGCAACGGTGA,1.15,0.72,0.548,-0.675,0.867,0.102,-0.321,-0.0729
TAGCCTAGGTCATTGGGCCAGTATTGTACGCATC,2.89,3.78,4.05,1.46,2.62,2.88,0.793,1.03
CCTGCTAGGTCAATGGTCAGATAAAGCAGCTCGC,2.54,3.8,4.61,1.55,2.45,2.12,0.626,0.232
CAGCCCAGGTCAGGGCCAGTATAGGAGGAACGTT,2.54,3.15,3.67,-0.41,2.25,2.73,1.48,0.168
GCTGCTAGGTCAGGGTGGTCAGCTAACGGGTACG,3.07,2.91,3.73,0.223,1.41,2.12,0.797,0.245
TCCAGCAGGCCAGAGGGTCACTCAAGAGGTACGG,2.93,2.61,1.71,0.301,2.29,1.7,-0.473,0.227
CGTCCAAGGTCAATGCTCGGTCAGTGAAAGCATT,4.62,6.85,6.5,3.69,5.11,3.71,2.09,2.86
GCATATTGGTAATACAAGGTGAAAGTCCGATTGT,0.603,0.0948,0.327,0.349,0.367,2.39,1,-0.108
TCTTGTAGATCAGCAGGTTAAGAAGGCTGGCCAA,0.175,0.0178,-0.229,0.672,0.428,0.192,-0.361,-0.0588
CCTTACGGGTCACCGACAGGTTATAGCATTTGGA,3.79,6.61,5.55,1.12,6.11,3.23,0.772,1.09
CCTAGCAGGCCAAGCTGGGTCACTCAAGGCTTGA,2.2,1.64,1.65,-0.265,1.17,3.28,-0.143,-0.334
CTAACTAGGTCAAAGGTCAAAGTCGAGCCAACCA,4.93,8.93,7.64,2.72,10.3,4.84,1.59,3.19
TCTAGTTGGACAAAGGTCACACACTCGAAATGCG,5.06,6.62,5.93,1.75,7.13,4.12,1.8,2.24
ACTATTAGTTGACTTAGGGCAACCCATACGACGC,1.13,0.747,1.04,0.729,0.631,1.55,0.725,0.642
AGAACGAGGGCCATGAGTTGATAGCACGGGTGGC,0.111,0.395,0.308,-0.019,0.448,-0.138,-0.79,0.371
